In the supplement of paper PMC11732987, “Enantioselective OTUD7B fragment discovery through chemoproteomics screening and high-throughput optimisation” (Communications Chemistry, 2025):

Tests used:
Assay in all cases: log2 ratio of Biotin-Ahx-Ub-VS probe labelling (fragment/DMSO); higher = less target engagement (more negative = stronger competition), active = hit call of the paper (q ≤ 0.05, log2 ratio ≤ -1)
Conditions in all cases: compound concentration: 200 uM; treatment time: 3 h
ALG13 = target: T1, ALG13 (UniProt Q9NP73)
T1 sequence (whole entry): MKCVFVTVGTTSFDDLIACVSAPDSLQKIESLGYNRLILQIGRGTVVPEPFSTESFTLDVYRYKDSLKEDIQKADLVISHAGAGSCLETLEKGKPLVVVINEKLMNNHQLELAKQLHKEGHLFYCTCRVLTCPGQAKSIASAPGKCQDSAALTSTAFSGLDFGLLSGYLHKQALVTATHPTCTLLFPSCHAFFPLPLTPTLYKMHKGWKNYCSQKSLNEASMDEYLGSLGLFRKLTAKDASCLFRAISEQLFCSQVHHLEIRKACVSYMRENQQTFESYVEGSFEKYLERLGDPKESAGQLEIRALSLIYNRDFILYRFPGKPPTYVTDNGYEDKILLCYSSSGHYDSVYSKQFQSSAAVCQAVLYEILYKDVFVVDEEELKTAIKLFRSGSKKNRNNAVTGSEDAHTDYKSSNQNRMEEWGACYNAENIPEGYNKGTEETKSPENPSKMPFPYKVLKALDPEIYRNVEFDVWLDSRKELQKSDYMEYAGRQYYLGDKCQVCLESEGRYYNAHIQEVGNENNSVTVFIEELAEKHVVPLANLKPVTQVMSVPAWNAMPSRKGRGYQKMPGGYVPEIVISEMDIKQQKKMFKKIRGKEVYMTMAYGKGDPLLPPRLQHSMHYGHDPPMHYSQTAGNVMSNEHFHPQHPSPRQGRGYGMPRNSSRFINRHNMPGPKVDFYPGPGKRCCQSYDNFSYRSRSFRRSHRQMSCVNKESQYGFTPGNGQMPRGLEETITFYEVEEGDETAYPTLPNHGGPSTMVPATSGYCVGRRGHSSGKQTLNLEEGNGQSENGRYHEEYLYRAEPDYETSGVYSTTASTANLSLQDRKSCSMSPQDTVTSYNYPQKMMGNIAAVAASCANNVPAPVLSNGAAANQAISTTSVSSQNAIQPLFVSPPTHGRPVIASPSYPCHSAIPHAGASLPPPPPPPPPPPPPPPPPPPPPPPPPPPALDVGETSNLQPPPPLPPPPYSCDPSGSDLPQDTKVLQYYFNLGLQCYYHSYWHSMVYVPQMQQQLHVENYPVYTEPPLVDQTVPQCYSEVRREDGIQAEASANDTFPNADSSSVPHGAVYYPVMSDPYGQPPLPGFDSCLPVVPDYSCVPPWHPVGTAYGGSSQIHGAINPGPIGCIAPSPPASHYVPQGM
Method in brief: (§1)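 Triplicate samples of HEK293T lysate, 495 µg each, received fragment at 200 µM or vehicle for 3 h, followed by Biotin-Ahx-Ub-VS (0.5 µM final) for 1 h. After NeutrAvidin enrichment of labelled DUBs and LysC/trypsin digestion, peptides were run by diaPASEF LC-MS/MS. The values are average log2 fragment/vehicle ratios from global-median-normalised Spectronaut label-free quantities, tested by unpaired t-test on proteins having ≥2 unique peptides.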

ATXN3 = ATXN3 (UniProt P54252)
Method in brief: as §1

BAP1 = target: T2, BAP1 (UniProt Q92560)
T2 sequence (whole entry): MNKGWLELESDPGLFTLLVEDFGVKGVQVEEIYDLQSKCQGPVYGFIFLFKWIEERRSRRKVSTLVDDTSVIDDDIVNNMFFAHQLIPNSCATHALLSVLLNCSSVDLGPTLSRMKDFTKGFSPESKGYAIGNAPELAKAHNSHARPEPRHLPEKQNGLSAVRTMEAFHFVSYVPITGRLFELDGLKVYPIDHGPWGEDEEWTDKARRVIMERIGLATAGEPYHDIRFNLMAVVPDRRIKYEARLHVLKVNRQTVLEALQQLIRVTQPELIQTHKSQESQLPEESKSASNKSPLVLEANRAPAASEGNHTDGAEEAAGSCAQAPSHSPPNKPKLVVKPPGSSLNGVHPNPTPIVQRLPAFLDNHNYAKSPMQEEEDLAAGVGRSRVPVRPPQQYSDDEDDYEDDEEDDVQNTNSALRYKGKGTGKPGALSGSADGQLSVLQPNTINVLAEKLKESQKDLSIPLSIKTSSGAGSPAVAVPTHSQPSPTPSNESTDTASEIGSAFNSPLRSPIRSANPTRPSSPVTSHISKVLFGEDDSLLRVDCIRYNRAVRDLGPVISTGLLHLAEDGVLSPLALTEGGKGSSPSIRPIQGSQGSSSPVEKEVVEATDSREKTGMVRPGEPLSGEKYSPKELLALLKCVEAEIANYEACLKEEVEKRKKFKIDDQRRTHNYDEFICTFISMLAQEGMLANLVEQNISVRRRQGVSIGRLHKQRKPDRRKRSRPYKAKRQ
Method in brief: as §1

EIF3F = EIF3F (UniProt O00303)
Method in brief: as §1

EIF3H = EIF3H (UniProt O15372)
Method in brief: as §1

FAM105A = target: T3, FAM105A (UniProt Q9NUU6)
T3 sequence (whole entry): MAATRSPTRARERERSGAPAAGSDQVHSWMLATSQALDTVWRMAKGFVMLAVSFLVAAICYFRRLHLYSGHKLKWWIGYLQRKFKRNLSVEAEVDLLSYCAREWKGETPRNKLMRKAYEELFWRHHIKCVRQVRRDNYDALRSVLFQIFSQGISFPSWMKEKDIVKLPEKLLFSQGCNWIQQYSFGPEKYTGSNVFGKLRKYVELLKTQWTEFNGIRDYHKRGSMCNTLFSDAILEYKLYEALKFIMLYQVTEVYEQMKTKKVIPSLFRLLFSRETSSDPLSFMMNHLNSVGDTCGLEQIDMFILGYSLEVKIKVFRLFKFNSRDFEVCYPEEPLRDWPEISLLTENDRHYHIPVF
Method in brief: as §1

OTUB1 = OTUB1 (UniProt Q96FW1)
Method in brief: as §1

OTUD4 = target: T4, OTUD4 (UniProt Q01804)
T4 sequence (whole entry): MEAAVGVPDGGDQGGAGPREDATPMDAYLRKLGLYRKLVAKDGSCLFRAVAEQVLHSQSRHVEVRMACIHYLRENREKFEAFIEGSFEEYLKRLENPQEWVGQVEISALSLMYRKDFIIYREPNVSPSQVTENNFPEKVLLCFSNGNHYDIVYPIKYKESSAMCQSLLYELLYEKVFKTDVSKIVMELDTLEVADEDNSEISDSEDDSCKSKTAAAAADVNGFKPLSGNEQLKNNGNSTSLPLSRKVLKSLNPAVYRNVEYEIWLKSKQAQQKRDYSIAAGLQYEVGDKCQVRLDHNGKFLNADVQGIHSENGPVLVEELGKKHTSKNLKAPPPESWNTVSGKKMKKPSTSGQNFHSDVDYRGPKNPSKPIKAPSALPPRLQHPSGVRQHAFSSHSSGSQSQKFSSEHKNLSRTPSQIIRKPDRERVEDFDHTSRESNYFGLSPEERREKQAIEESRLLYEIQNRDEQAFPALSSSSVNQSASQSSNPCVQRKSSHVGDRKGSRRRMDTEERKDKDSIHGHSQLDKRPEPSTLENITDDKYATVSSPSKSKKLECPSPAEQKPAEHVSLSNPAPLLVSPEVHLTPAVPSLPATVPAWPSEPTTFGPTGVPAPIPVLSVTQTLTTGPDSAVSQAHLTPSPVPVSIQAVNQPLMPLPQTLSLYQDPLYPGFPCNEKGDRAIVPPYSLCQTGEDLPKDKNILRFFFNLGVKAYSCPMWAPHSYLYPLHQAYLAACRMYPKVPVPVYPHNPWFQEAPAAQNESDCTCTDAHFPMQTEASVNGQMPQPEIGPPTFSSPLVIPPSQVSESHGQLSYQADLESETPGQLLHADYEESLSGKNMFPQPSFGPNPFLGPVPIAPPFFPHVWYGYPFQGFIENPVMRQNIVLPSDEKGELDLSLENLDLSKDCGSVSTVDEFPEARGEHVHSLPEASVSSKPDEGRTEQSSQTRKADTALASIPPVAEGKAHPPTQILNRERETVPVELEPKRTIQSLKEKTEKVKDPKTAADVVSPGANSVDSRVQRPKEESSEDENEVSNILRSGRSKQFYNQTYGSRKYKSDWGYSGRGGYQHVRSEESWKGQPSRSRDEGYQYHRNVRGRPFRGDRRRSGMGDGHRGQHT
Method in brief: as §1

OTUD5 = target: T5, OTUD5 (UniProt Q96G74)
T5 sequence (whole entry): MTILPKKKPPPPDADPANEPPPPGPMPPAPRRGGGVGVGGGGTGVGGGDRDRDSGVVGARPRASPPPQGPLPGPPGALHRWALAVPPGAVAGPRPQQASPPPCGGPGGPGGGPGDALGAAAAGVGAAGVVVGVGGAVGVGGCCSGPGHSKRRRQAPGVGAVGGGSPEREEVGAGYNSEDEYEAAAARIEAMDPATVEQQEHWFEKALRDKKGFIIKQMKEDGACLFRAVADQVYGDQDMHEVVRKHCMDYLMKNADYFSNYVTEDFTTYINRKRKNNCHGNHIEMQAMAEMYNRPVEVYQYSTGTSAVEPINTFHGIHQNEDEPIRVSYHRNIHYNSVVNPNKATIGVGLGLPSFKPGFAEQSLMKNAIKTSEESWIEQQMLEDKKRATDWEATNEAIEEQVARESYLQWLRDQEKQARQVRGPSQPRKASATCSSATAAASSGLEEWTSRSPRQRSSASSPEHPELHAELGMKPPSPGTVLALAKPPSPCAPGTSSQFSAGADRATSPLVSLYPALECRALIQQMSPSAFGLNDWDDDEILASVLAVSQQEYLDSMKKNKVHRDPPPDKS
Method in brief: as §1

Measured: log2 ratio of Biotin-Ahx-Ub-VS probe labelling

Chain of EIF3F (O00303 whole entry): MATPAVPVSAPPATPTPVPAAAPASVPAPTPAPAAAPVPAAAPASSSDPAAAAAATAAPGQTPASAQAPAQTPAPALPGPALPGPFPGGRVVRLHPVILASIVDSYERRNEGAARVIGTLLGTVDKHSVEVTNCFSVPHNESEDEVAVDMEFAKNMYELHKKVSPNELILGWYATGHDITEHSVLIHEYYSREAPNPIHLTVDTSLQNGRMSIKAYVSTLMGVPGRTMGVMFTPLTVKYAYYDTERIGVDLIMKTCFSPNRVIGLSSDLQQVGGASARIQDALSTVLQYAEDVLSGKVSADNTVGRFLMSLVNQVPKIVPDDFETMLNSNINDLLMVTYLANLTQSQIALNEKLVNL
Chain of EIF3H (O15372 whole entry): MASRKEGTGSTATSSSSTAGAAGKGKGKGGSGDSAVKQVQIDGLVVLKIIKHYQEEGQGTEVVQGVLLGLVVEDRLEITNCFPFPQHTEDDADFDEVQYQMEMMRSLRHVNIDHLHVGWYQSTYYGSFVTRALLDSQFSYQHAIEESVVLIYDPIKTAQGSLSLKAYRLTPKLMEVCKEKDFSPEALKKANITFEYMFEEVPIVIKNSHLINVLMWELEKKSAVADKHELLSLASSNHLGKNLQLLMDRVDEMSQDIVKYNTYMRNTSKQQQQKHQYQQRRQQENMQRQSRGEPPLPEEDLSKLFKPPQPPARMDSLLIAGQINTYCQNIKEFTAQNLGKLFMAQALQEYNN
Chain of ATXN3 (P54252 whole entry): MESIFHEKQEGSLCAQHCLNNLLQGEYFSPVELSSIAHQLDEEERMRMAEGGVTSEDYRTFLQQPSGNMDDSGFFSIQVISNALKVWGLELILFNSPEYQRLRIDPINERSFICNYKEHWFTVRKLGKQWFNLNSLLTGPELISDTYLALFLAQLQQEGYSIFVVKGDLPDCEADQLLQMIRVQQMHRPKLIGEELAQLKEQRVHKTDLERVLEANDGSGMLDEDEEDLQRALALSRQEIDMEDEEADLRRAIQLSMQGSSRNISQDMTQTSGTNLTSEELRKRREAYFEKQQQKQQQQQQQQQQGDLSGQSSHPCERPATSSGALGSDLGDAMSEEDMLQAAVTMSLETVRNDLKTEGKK
Chain of OTUB1 (Q96FW1 whole entry): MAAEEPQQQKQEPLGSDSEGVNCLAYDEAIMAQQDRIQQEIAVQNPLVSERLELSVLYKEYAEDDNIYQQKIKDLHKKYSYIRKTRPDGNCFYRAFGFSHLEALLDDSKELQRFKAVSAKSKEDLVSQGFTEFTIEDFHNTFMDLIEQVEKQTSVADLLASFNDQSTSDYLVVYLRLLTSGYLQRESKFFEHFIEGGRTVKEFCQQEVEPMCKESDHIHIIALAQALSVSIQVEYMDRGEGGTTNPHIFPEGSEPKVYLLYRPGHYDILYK

Cc1ncc2c(n1)CCN(C(=O)CCl)C2
inactive: ALG13 -0.466 | ATXN3 -0.614 | BAP1 -0.39 | EIF3F -0.159 | EIF3H 0.129 | FAM105A 0.443 | OTUB1 -0.578 | OTUD4 -0.0123 | OTUD5 -0.606
